Measurements as given in PubChem BioAssay (NCATS).
Results filed as inconclusive are left out. Activity calls are given as the source filed them. Calls follow the shape of the dose curve; as a rule, active = well fitted curve in the direction sought with a large enough effect; inconclusive = small, poorly fitted or top-dose-only effect, or another doubt; inactive = no such curve, though single readings can be large; an effect the other way counts as inactive or inconclusive.

Key:
[1] = Cellular Toxicity (caspase-3) Mesangial (AID 660); settings: mesangial cells, normalized: DMSO 0%, 100 µM tamoxifen 100%; at 91.7 µM (top of the series);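 also: combined caspase 3 and 7 activity read by Caspase-Glo luminescence; cells exposed to compound for 16 h before the caspase read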
Procedure, shortened: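 Human renal glomerular mesangial cells, 1000/well, 5 h at 37 C before 16 h compound treatment. Caspase-Glo 3/7 luminescence after 20 min; normalized to DMSO and 100 uM tamoxifen, AC50 from Hill fit.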

[2] = Cellular Toxicity (caspase-3) SK-N-SH (AID 661);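 also: 0% = DMSO basal and 100% = 10 µM staurosporine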
Procedure, shortened: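 Human SK-N-SH neuroblastoma cells, 1500/well, were exposed to compounds for 16 hours at 37 °C. Caspase-Glo 3/7 luminescence was normalized to DMSO (basal) and 10 uM staurosporine (100%), and AC50 came from a Hill fit.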

[3] = Cellular Toxicity (caspase-3) H-4-II-E (AID 663); settings: H-4-II-E rat hepatoma, scaled: DMSO 0%, 100 µM tamoxifen 100%; at 92.2 µM (top of the series);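 also: cells exposed to compound for 16 hr before readout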
Procedure, shortened: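 Apoptosis induction is scored as increased luminescence from caspase 3/7 substrate cleavage in rat hepatoma H-4-II-E cells exposed to compound for 16 hr. Activity is scaled between DMSO and 100 uM tamoxifen.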

[4] = Cellular Toxicity (caspase-3) N2a (AID 665);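 also: compound exposure lasted 16 h at 37 °C before readout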
Procedure, shortened: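 Mouse N2a neuroblastoma cells, 1500 per well, treated 16 h at 37 °C in complete medium; caspase-3/7 activity by Caspase-Glo luminescence after 1 h. Normalized to DMSO and 10 uM staurosporine; AC50 from Hill fits.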

[5] = Cellular Toxicity (caspase-3) NIH 3T3 (AID 666);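 also: caspase signal read after 16 h compound exposure; 0% = DMSO basal and 100% = 100 µM tamoxifen stimulation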
Procedure, shortened: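 Mouse NIH 3T3 fibroblasts (1000/well) treated 16 h at 37 C; caspase-3/7 activity measured by Caspase-Glo 3/7 luminescence after 20 min. Normalized to DMSO and 100 uM tamoxifen; AC50 from Hill fits.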

[6] = Cellular Toxicity (caspase-3) Renal Proximal Tubule (AID 667); settings: Potency: caspase-3 activation;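 also: cells exposed to compound for 16 hours at 37 °C before detection; 0% = DMSO basal and 100% = 10 µM staurosporine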
Procedure, shortened: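 Freshly isolated primary rat kidney proximal tubule cells, 1000/well, treated 16 hr at 37 °C, then Caspase-Glo 3/7 luminescence after 1 hr. Normalized to DMSO and 10 uM staurosporine; AC50 from Hill fit.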

[7] = biological target: Cytochrome P450 3A4 (Homo sapiens) (UniProt P08684); assay: qHTS Assay for Inhibitors and Substrates of Cytochrome P450 3A4 (AID 884); also: % is scaled to controls: 0 for no effect and ±100 for the full control effect; nearly all actives have a fitted effect of over 50% in size
Chain of Cytochrome P450 3A4 (Homo sapiens) (P08684 whole entry, looked up): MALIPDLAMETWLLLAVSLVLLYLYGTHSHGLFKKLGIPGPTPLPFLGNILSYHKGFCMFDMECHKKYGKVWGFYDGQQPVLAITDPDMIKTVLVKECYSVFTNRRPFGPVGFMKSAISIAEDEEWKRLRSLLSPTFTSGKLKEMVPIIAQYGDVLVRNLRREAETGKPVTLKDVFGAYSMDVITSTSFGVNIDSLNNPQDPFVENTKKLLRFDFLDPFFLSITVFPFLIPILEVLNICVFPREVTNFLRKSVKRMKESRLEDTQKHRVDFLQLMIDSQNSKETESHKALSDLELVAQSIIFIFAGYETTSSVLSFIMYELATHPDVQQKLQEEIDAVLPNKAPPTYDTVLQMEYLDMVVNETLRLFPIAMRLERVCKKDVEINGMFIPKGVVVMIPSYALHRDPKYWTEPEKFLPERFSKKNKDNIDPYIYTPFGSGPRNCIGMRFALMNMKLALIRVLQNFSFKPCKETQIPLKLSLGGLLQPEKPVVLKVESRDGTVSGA
Procedure, shortened: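 20 nM human CYP3A4 with 25 uM Luciferin-PPXE (at KM) in 200 mM KPO4, preincubated 10 min with compound; NADPH regeneration started a 60 min RT reaction. Luciferin detected by luminescence, normalized to 57 uM ketoconazole as full inhibition.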

[8] = Cell Viability - LYMP2-001 (AID 921);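 also: cells exposed to compound for 24 h at 37 °C; 0% = DMSO only and full inhibition = tetraoctylammonium bromide control wells; nearly all actives have a fitted effect of over 70% in size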
Procedure, shortened: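 Human lymphoblastoid LYMP2-001 cells, 2500 per well, in complete medium, treated 24 h at 37 C. Viability from cellular ATP by CellTiter-Glo luminescence; AC50 from Hill-equation fits of qHTS concentration-response.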

[9] = biological target: Cytochrome P450 3A4 (Homo sapiens) (UniProt P08684); assay: qHTS Assay for Activators of Cytochrome P450 3A4 (AID 885); also: nearly all actives have a fitted effect of over 65% in size
Procedure, shortened: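 Signal was normalized against complete inhibition by 57 uM ketoconazole. The reaction used 20nM CYP3A4 with 25uM Luciferin-PPXE, 10-min compound preincubation and a 60-min NADPH-supported step at RT.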

[10] = Cellular Toxicity (caspase-3) Hek293 (AID 664); settings: HEK293 caspase-3 activation, DMSO = 0%, 100 µM tamoxifen = 100%; at 92.2 µM (top of the series);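 also: cells exposed to compound for 16 h at 37 °C before readout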
Procedure, shortened: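 HEK293 cells in complete medium treated 16 h at 37 °C, then Caspase-Glo 3/7 luminescence read after 20 min at room temperature. Normalized to DMSO and 100 uM tamoxifen; AC50 from Hill fit of concentration-response.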

ClC/C=C/CCl
inactive: caspase-3 activation [1] 0.143% | outcome [2] | caspase-3 activation [3] 3.85% | outcome [4] | outcome [5] | Potency [6] | Potency [7]

O=C(O)c1c(Cl)cccc1Cl
inactive: caspase-3 activation [1] 0.0651% | outcome [2] | caspase-3 activation [3] -0.197% | outcome [4] | outcome [5] | Potency [6] | Potency [7] | Potency [8]

O=CNc1ccccc1
inactive: caspase-3 activation [1] -0.303% | outcome [2] | caspase-3 activation [3] 0.272% | outcome [4] | outcome [5] | Potency [6] | Potency [7] | Potency [8]

Cc1ccc(C(=O)O)cc1
inactive: caspase-3 activation [1] -0.126% | outcome [2] | caspase-3 activation [3] 1.11% | outcome [5] | Potency [6] | Potency [7] | Potency [8]

OC1CCCC1
inactive: caspase-3 activation [1] -0.56% | outcome [2] | caspase-3 activation [3] 0.647% | outcome [4] | outcome [5] | Potency [6] | Potency [7] | Potency [8]

CCCCCCCCCCCCC1CO1 (configuration not stated)
inactive: caspase-3 activation [1] -0.00149% | outcome [2] | caspase-3 activation [3] 0.543% | outcome [4] | Potency [6] | Potency [7] | Potency [8]

COC(=O)CCC(=O)OC
inactive: caspase-3 activation [1] -0.284% | outcome [2] | caspase-3 activation [3] 0.845% | outcome [5] | Potency [6] | Potency [7] | Potency [8]

N#CCc1ccccc1[N+](=O)[O-]
inactive: caspase-3 activation [1] -0.803% | outcome [2] | caspase-3 activation [3] 1.83% | outcome [4] | Potency [6] | Potency [7] | Potency [8]

C1CCOC1
inactive: caspase-3 activation [1] -0.124% | outcome [2] | caspase-3 activation [3] 0.164% | outcome [4] | Potency [6] | Potency [7] | Potency [8]

O=C(O)c1ccc(Cl)c(Cl)c1
inactive: caspase-3 activation [1] -0.246% | outcome [2] | caspase-3 activation [3] -0.517% | outcome [4] | outcome [5] | Potency [6] | Potency [7] | Potency [8]

COc1cccc(N)c1
inactive: caspase-3 activation [1] 2% | outcome [2] | caspase-3 activation [3] 4.32% | outcome [4] | outcome [5] | Potency [6] | outcome [9] | Potency [8]

CCc1ccccc1O
inactive: caspase-3 activation [1] -0.562% | outcome [2] | caspase-3 activation [3] -0.213% | outcome [4] | outcome [5] | Potency [6] | Potency [7] | Potency [8]

c1ccc2c(c1)ccc1ncccc12
inactive: caspase-3 activation [1] -0.196% | outcome [2] | caspase-3 activation [3] 0.297% | outcome [4] | outcome [5] | Potency [6] | Potency [8]

C=C(C)C(=O)OC
inactive: caspase-3 activation [1] 0.161% | outcome [2] | caspase-3 activation [3] 1.27% | outcome [4] | outcome [5] | Potency [6] | Potency [7] | Potency [8]

CCC(C)(C)C(=O)O
inactive: caspase-3 activation [1] 0.0755% | outcome [2] | caspase-3 activation [3] 1.75% | outcome [4] | outcome [5] | Potency [6] | Potency [7] | Potency [8]

N#CC1(O)CCCCC1
inactive: caspase-3 activation [1] 0.158% | outcome [2] | caspase-3 activation [3] -0.143% | outcome [4] | outcome [5] | Potency [6] | Potency [7] | Potency [8]

C=CCCCCCC
inactive: caspase-3 activation [1] 0.339% | caspase-3 activation [3] 1.37% | caspase-3 activation [10] -0.874% | outcome [4] | Potency [6] | Potency [7] | Potency [8]

NC(=O)CCCCC(N)=O
inactive: caspase-3 activation [1] -0.354% | caspase-3 activation [3] 0.202% | outcome [4] | outcome [5] | Potency [6] | Potency [7] | Potency [8]

Nc1ccc(Cl)cc1[N+](=O)[O-]
inactive: caspase-3 activation [1] 0.0963% | caspase-3 activation [3] -0.0414% | caspase-3 activation [10] 1.61% | outcome [5] | Potency [6] | Potency [7] | Potency [8]
